# Test results: PubChem BioAssay (NCI)
# This is part of a sample that, as a whole, favours compounds with a hit. Of some 83,000 tested, about 20% had one in any assay.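 Cell lines were cultured in 96-well plates, exposed to a single compound concentration, and assessed for percent growth 48 hours later.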 A number with no mark means an inactive call. Calls of active or inactive are those of the source. The calls were made as follows: active = growth percent below 10; inactive = the rest.
# Key:
# Test in all cases: NCI-60 one-dose screen, 48 h (100 = growth as untreated, 0 = no growth, -100 = all killed)
# Conditions in all cases: 10 µM unless noted
# [1] = test system: RPMI-8226 leukemia
# [2] = test system: OVCAR-8 ovarian
# [3] = test system: OVCAR-5 ovarian
# [4] = test system: OVCAR-4 ovarian
# [5] = test system: SK-OV-3 ovarian
# [6] = test system: IGROV1 ovarian
# [7] = test system: OVCAR-3 ovarian
# [8] = test system: HS 578T breast
# [9] = test system: NCI/ADR-RES ovarian
# [10] = test system: T-47D breast
# [11] = test system: BT-549 breast
# [12] = test system: MDA-MB-435 melanoma
# [13] = test system: SW-620 colon
# [14] = test system: HCT-116 colon
# [15] = test system: HCC-2998 colon
# [16] = test system: KM12 colon
# [17] = test system: MCF7 breast
SMILES,growth [1],growth [2],growth [3],growth [4],growth [5],growth [6],growth [7],growth [8],growth [9],growth [10],growth [11],growth [12],growth [13],growth [14],growth [15],growth [16],growth [17]
Cc1c(C)c2c(c(C)c1OCC(=O)O)CC[C@@](C)(CCC[C@@H](C)CCC[C@@H](C)CCCC(C)C)O2,-39.4% [50 µM] (active),-9.97% [50 µM] (active),25.5% [50 µM],45.9% [50 µM],53.3% [50 µM],1.82% [50 µM] (active),-67.3% [50 µM] (active),23% [50 µM],-28.2% [50 µM] (active),23.6% [50 µM],-4.37% [50 µM] (active),15% [50 µM],-41.8% [50 µM] (active),-66.1% [50 µM] (active),-3.58% [50 µM] (active),-73.8% [50 µM] (active),–
Cc1ccc(C2SCC(=O)N2Cc2ccccc2)cc1 (stereo not given),96.7%,98.8%,101%,98.9%,103%,102%,116%,103%,103%,95.2%,99%,95.4%,107%,94.2%,90.7%,102%,–
Cc1ccc(Nc2ccc(Nc3ccc(C)cc3)c3c2C(=O)c2cccc(O)c2C3=O)cc1,88.7%,97.8%,82.1%,105%,87.5%,-12.9% (active),121%,99%,99.8%,104%,113%,–,99.4%,99%,109%,92.7%,87.6%
C#Cc1cccc(NC(=O)c2ccc(NC(=O)CCl)cc2)c1,2.29% [8.25 µM] (active),-13.8% [8.25 µM] (active),40% [8.25 µM],17.1% [8.25 µM],77.3% [8.25 µM],-55.5% [8.25 µM] (active),-85.8% [8.25 µM] (active),38.2% [8.25 µM],11.1% [8.25 µM],19.1% [8.25 µM],-44.8% [8.25 µM] (active),–,-75.5% [8.25 µM] (active),-30.3% [8.25 µM] (active),92.8% [8.25 µM],37.9% [8.25 µM],4.22% [8.25 µM] (active)
COc1cccc(-c2nc3sccn3c2-c2ccnc(NCCNS(=O)(=O)c3cccc(Cl)c3)c2)c1,-4.85% (active),21.4%,89.6%,34%,65.6%,41.8%,48.2%,38.6%,22.7%,1.84% (active),18.3%,59.7%,66.5%,40%,64.2%,42.8%,–
O=S(=O)(NCCCNc1cc(-c2c(-c3cccc(O)c3)nc3sccn23)ccn1)c1cccc(Cl)c1,5.17% (active),17.1%,107%,35.2%,49.1%,40.5%,32.7%,32.5%,76.7%,6.58% (active),21.5%,27.4%,48.4%,–,58.2%,32.4%,55.5%
Cn1c(=O)c2[nH]c(NN)nc2n(C)c1=O,96%,129%,115%,116%,114%,116%,118%,122%,113%,104%,84.7%,106%,97.8%,102%,–,119%,104%
COc1cc(C2CC(=O)Nc3c2c(C)nn3-c2nc3ccccc3[nH]2)cc2c1OCC(=O)N2 (stereo not given),74.1%,34.9%,101%,73.2%,28.6%,60.4%,13.6%,26.7%,93.2%,83.6%,65.9%,48.5%,52.4%,107%,103%,70.8%,–
Cc1cc(=O)oc2c1ccc1oc(C#N)c(C)c12,88.9%,99.5%,92.4%,93.1%,107%,106%,98.6%,91.2%,96.2%,88.6%,94%,–,95.7%,89.9%,106%,104%,102%
Cn1c(=O)c2c(nc(Cl)n2CCl)n(C)c1=O,92.3%,83%,103%,83.2%,115%,53.8%,116%,83.8%,101%,103%,61.8%,–,45.9%,95.9%,–,116%,84.4%
c1ccc2cc3nc4cc5ccccc5cc4nc3cc2c1,58.6%,84.8%,91.6%,104%,97.3%,86.7%,96.7%,102%,73.4%,94.3%,105%,–,84.1%,72.3%,96.4%,85.4%,81.9%
COCCc1ccc(OCC(O)CNC(C)C)cc1 (stereo not given),98.1%,101%,110%,98.8%,106%,104%,118%,101%,105%,102%,94.2%,97.4%,105%,101%,102%,105%,–
OC(COc1ccccc1Cl)COc1ccccc1Cl,81.5%,109%,81.9%,105%,107%,96.7%,118%,102%,95.9%,97.1%,86.6%,94.8%,97.9%,90.9%,–,99.2%,–
COc1ccc(C2=Nc3c(N)ncnc3NC(c3ccc4c(c3)OCO4)C2)cc1 (stereo not given),61.5%,103%,72.9%,95%,97.5%,37%,100%,87.7%,75.7%,80.3%,89%,94.2%,85.5%,74.2%,-6.86% (active),95.8%,–
O=c1[nH]ccc2nc(N3CCC(O)CC3)nc(Nc3ccc(N4CCOCC4)cc3)c12,80.9%,85.5%,42.6%,112%,14.9%,47.3%,101%,45.7%,95.2%,73%,29.7%,40.6%,39.6%,–,80.3%,8.57% (active),44.2%
COc1ccc(C(=O)Nn2c(NCC(=O)N3c4ccccc4Sc4ccccc43)nnc2-c2ccc(O)cc2)cc1,105%,101%,89.3%,120%,105%,110%,121%,106%,97.8%,106%,96.5%,102%,104%,101%,–,109%,–
CCOC(CN=Cc1cc(C)c2[nH]c3ccccc3c2c1C)OCC,88.7%,94.7%,83.4%,97.8%,111%,102%,104%,123%,101%,94.4%,83.2%,97.8%,99.1%,–,113%,106%,88.9%
O=C(Nc1ccccc1-c1nc2ccccc2c(=O)[nH]1)c1cc2ccccc2[nH]1,98%,87.4%,95.3%,105%,78.4%,69.2%,102%,85.8%,98.1%,70.1%,85.3%,106%,94.2%,–,104%,88.2%,68%
